Laboratory results: PubChem BioAssay (NCATS)
Several values for one entry are separate records, joined by “and”; a condition that tells them apart may be missing. Equal entries are not always repeated. Inconclusive results are not listed. Activity calls are given as the source filed them. Unless noted, calls follow the shape of the dose curve; as a rule, active = well fitted curve in the direction sought with a large enough effect; inconclusive = small, poorly fitted or top-dose-only effect, or another doubt; inactive = no such curve, though single readings can be large; an effect the other way counts as inactive or inconclusive. Starred links: 1 amine or outer side, 2 acyl side, 3 side chain; linkers in the order of their positions; H or OH if unused. Positions of bridges follow the written chain, without caps; N, C: chain ends. Non-standard residues stand in square brackets, D forms with d. Residues, ends and D or L forms follow the SMILES beside them. *: point of attachment. X4 = NC1=N[C@@H](O)C[C@H]([C@H](N[*:1])C(=O)[*:2])N1; ΔAla(3-NHCONH2) = NC(=O)NC=C(N)C(=O)O; β3hOrn = NCCC[C@H](N)CC(=O)*; Dap = NC[C@H](N)C(=O)O

What was measured:
[1] = molecular target: Cytochrome P450 1A2 (Homo sapiens) (UniProt P05177); assay: p450-cyp1a2 (AID 410; calls by dose curve; also: potency is read from the fitted curve at half-maximal effect)
Sequence of Cytochrome P450 1A2 (Homo sapiens) (P05177 whole entry, looked up): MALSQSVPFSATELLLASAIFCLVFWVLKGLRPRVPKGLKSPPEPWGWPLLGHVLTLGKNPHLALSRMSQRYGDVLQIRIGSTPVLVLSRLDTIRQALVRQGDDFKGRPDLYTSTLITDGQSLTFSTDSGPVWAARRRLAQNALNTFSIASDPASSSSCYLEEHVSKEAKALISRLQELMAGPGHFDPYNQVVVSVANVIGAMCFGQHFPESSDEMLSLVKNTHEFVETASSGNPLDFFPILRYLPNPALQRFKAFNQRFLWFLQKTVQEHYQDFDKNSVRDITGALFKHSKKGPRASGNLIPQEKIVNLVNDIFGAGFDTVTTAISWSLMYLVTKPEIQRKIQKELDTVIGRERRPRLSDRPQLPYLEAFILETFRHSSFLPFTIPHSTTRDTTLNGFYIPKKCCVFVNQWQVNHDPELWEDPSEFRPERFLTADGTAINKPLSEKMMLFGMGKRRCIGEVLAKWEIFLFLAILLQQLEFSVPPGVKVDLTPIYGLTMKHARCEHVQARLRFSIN
Method in brief: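 Human CYP1A2 (20nM) demethylated Luciferin-ME at its Km (100uM) in 100mM KPO4. After 10 min compound preincubation, NADPH regeneration ran the reaction 60 min at room temperature. Luciferin was read by luminescence, normalized to 57 uM furafylline.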

[2] = Stat Signaling Pathway (AID 446; active = well fitted curve in either direction with a large enough effect, not every such curve was filed as active;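 also: ME-180 cervical cancer cells given 40 pM IL-6 alongside compound; SIE-controlled beta-lactamase reporter measured as 460/530 nm FRET emission ratio; % is scaled to controls: 0 for no effect and ±100 for the full control effect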); conditions: ME-180 (cervical carcinoma) SIE beta-lactamase reporter, IL-6 stimulated, 5 h; at 7.69 µM (top of the series) unless noted
Method in brief: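 IL-6/STAT signaling read in ME-180 cells via an SIE beta-lactamase reporter. Stimulus was 40 pM IL-6 (its AC50) for 5 hrs, so both activation and inhibition register.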

[3] = molecular target: Glucocorticoid receptor (Homo sapiens) (UniProt P04150); assay: GR-GFP Redistribution (AID 450;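 active = compounds whose dose series gives a full or clear partial fitted curve of increased nuclear translocation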; also: potency is read from the fitted curve at half-maximal effect); conditions: U2OS GR-GFP nuclear translocation, laser cytometry, 2 h
Sequence of Glucocorticoid receptor (Homo sapiens) (P04150 whole entry, looked up, the tested form may be a part): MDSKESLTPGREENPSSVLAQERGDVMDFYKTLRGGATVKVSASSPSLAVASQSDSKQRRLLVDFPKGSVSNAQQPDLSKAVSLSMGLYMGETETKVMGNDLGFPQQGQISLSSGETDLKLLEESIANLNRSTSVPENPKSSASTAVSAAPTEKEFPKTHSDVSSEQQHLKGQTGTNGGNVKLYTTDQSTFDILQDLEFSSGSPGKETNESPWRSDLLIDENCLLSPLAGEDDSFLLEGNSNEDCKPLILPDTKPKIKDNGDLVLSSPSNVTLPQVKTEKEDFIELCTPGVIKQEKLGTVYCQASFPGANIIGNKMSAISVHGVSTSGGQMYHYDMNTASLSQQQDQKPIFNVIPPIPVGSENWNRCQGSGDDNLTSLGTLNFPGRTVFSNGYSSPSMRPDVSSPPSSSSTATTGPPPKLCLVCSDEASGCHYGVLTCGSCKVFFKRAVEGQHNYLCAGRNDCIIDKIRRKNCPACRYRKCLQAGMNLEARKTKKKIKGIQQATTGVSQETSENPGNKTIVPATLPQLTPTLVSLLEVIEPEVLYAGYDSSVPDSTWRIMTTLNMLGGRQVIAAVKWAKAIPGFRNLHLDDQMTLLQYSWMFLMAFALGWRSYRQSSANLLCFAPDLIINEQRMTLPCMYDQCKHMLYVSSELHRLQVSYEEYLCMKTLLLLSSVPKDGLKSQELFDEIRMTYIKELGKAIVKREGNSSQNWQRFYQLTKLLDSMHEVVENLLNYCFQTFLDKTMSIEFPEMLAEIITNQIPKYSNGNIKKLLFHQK

[4] = molecular target: Glucocorticoid receptor (Homo sapiens) (UniProt P04150); assay: GR-EFC Redistribution (AID 451; calls by dose curve; also: potency is read from the fitted curve at half-maximal effect); conditions: CHO-K1 GR-EFC translocation, beta-gal luminescence, 2 h
Method in brief: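 Translocation of GR-ED fusion to nuclear EA restores b-gal, read by luminescence after 1 h room-temperature detection. Engineered CHO-K1 biosensor cells, 1,000/well, exposed 2 h at 37 C to titrations up to 46 uM final.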

[5] = molecular target: Mitogen-activated protein kinase 10 (Mus musculus) (UniProt Q61831); assay: JNK3 AlphaScreen Assay (AID 530; active = well fitted curve in either direction with a large enough effect, not every such curve was filed as active;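 also: kinase came from lysate of stimulated human HepG2 cells; signal reports phosphorylation of biotinylated GST-cJun 1-79 at Ser73 with 10 µM ATP; % is scaled to controls: 0 for no effect and ±100 for the full control effect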)
Method in brief: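 Room-temperature AlphaScreen kinase assay; pre-activated HepG2 lysate as JNK3 source, biotin-GST-cJun(1-79) substrate, 10 uM ATP, compound 15 min preincubation.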

[6] = molecular target: Cytochrome P450 3A4 (Homo sapiens) (UniProt P08684); assay: qHTS Assay for Activators of Cytochrome P450 3A4 (AID 885); also: nearly all actives have a fitted effect of over 65% in size
Sequence of Cytochrome P450 3A4 (Homo sapiens) (P08684 whole entry, looked up): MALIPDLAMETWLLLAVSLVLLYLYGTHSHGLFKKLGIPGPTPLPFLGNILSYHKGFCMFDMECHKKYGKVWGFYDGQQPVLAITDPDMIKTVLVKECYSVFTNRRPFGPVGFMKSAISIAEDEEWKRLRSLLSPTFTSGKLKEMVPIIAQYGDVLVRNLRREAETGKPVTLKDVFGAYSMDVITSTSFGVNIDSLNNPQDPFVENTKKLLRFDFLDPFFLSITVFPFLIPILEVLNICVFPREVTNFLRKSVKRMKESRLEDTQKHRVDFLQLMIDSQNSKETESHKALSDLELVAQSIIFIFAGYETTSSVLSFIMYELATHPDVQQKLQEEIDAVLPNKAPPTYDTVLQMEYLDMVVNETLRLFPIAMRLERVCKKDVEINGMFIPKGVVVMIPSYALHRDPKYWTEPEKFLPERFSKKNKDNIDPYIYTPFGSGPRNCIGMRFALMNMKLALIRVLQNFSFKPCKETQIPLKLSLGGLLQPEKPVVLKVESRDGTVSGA
Method in brief: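 Quantitative HTS format: compounds preincubated with 20nM human CYP3A4 and Luciferin-PPXE substrate at KM, reaction started by NADPH regeneration, stopped after 60 min, luciferase luminescence read 20 min later.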

[7] = Primary qHTS for small molecule stabilizers of the endoplasmic reticulum resident proteome: Secreted ER Calcium Modulated Protein (SERCaMP) assay (AID 1508630); also: % is scaled to controls: 0 for no effect and ±100 for the full control effect
Method in brief: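 GLuc-SERCaMP-expressing SH-SY5Y cells, pretreated 16 h with compound, are challenged with thapsigargin to empty ER calcium stores; after 4 h, coelenterazine is added directly to the medium and luminescence is imaged.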

[8] = molecular target: Cytochrome P450 3A4 (Homo sapiens) (UniProt P08684); assay: qHTS Assay for Inhibitors and Substrates of Cytochrome P450 3A4 (AID 884); also: nearly all actives have a fitted effect of over 50% in size; also: potency is read from the fitted curve at half-maximal effect
Method in brief: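 20 nM human CYP3A4 with 25 uM Luciferin-PPXE (at KM) in 200 mM KPO4, preincubated 10 min with compound; NADPH regeneration started a 60 min RT reaction. Luciferin detected by luminescence, normalized to 57 uM ketoconazole as full inhibition.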

[9] = molecular target: Ubiquitin carboxyl-terminal hydrolase 1 (Homo sapiens) (UniProt O94782); assay: Inhibitors of USP1/UAF1: Pilot qHTS (AID 504865);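 also: rhodamine fluorescence freed from ubiquitin-rhodamine substrate followed over time; top concentration of the series differs between compounds; % is scaled to controls: 0 for no effect and ±100 for the full control effect; nearly all actives have a fitted effect of over 35% in size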
Sequence of Ubiquitin carboxyl-terminal hydrolase 1 (Homo sapiens) (O94782 whole entry, looked up): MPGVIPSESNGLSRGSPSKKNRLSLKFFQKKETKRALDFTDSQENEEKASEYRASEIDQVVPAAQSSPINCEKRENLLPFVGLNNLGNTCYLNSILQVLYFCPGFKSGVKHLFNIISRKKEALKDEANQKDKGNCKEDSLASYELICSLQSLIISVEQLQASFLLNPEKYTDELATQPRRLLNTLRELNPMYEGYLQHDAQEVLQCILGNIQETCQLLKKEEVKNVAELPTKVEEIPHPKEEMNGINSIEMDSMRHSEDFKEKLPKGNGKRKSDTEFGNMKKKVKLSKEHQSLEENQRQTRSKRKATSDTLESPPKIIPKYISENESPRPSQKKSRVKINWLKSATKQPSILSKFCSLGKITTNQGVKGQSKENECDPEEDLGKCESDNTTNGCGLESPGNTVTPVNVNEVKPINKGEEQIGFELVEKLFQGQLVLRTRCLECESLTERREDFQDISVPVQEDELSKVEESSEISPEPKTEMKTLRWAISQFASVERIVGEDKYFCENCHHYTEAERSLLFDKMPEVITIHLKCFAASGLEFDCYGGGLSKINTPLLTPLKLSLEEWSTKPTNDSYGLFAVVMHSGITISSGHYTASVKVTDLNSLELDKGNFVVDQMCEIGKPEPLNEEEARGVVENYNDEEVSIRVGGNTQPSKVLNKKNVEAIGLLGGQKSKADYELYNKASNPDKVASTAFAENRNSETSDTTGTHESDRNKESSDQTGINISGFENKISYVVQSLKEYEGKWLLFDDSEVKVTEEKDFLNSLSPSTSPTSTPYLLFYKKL
Method in brief: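 USP1/UAF1 complex (1nM) preincubated with compound 15 min at room temperature, then Ub-Rho substrate (150nM final) added. Fluorescence read kinetically at 480/540 nm, 6 reads every 60 seconds. Buffer: 50mM HEPES pH 7.8, 0.5mM EDTA, 0.1 mg/ml BSA, 1mM TCEP, 0.01% Tween-20.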

[10] = NFAT Signaling Pathway (AID 444; active = well fitted curve in either direction with a large enough effect, not every such curve was filed as active;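 also: carbachol stimulus at about its EC50 of 1 µM final; % is scaled to controls: 0 for no effect and ±100 for the full control effect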); conditions: Jurkat NFAT-bla M1, carbachol, beta-lactamase ratio, 5 h; at 7.69 µM (top of the series) unless noted
Method in brief: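 Read-out: CCF4 FRET ratio (460 nm/530 nm) after 1 h RT dye loading, used for %activity and AC50 from titration series. Cells: Jurkat NFAT-β-lactamase/M1 line, treated with compound plus 1 uM carbachol for 5 h, 37 °C.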

[11] = molecular target: 3',5'-cyclic-AMP phosphodiesterase 4B (Homo sapiens) (UniProt Q07343); assay: qHTS Assay for Inhibitors of PDE-IV (AID 607; active = well fitted activation curve with a large enough effect in the main read-out, with a control signal flat, not every such curve was filed as active; also: % of control where 0% means no effect)
Method in brief: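 Live HEK293 cells with a modified cyclic nucleotide-gated (CNG) channel report intracellular cAMP via membrane-potential dye fluorescence (ex 535/em 590 nm). Endogenous PDE-IV was targeted. Compounds were tested at up to 22.9 uM final; RO 20-1724 100 uM served as control.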

[12] = Confirmation and Secondary Assay for Modulators of Hemoglobin Beta Chain Splicing at IVS2 654 locus (AID 910);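 also: HeLa cells stably carrying EGFP split by mutant beta-globin IVS2-654 intron; % of control where 0% means no effect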
Method in brief: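 Readout: per-well total peak green fluorescence (488 nm ex, 500–520 nm em) from objects 5–250 µm, reflecting correct splicing of an EGFP-654 reporter. Compounds were applied for 2 days at 37 °C to overnight-plated HeLa EGFP-654 cells; controls were DMSO and 500 nM IVS2-654 PNA.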

[13] = Confirmation and Secondary Assay for Modulators of Hemoglobin Beta Chain Splicing at IVS2 705 locus (AID 930);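 also: HeLa cells stably expressing the EGFP-705 splicing reporter; GFP fluorescence per well restored by corrected splicing of the IVS2-705 intron in EGFP; % of control where 0% means no effect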
Method in brief: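 Read-out: total peak GFP fluorescence per well (488 nm excitation, 500-520 nm emission) by laser-scanning cytometry. Cells: HeLa EGFP-705 splicing reporter, 2 days compound exposure in Optimem/2% FCS.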

[14] = qHTS Assay for Lipid Storage Modulators (AID 1519; calls by dose curve); conditions: Drosophila S3 cells, BODIPY lipid droplet/cell ratio, laser cytometry, cells loaded with oleic acid
Method in brief: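 Cells seeded at 5,000 per well were treated with compounds over a concentration series and loaded with oleic acid (400 uM, as added). Lipid droplet fluorescence (488 nm excitation, 500-530 nm channel) was read by laser-scanning cytometry and normalized to 20 uM Triacsin C.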

[15] = molecular target: Rap guanine nucleotide exchange factor 3 (Homo sapiens) (UniProt O95398); assay: Confirmatory qHTS for antagonist of cAMP-regulated guanine nucleotide exchange factor 3 (EPAC1) (AID 1645880);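 also: plate controls were DMSO only for no effect and full effect of the ATA control for full effect; nearly all actives have a fitted effect of over 55% in size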
Sequence of Rap guanine nucleotide exchange factor 3 (Homo sapiens) (O95398 whole entry, looked up): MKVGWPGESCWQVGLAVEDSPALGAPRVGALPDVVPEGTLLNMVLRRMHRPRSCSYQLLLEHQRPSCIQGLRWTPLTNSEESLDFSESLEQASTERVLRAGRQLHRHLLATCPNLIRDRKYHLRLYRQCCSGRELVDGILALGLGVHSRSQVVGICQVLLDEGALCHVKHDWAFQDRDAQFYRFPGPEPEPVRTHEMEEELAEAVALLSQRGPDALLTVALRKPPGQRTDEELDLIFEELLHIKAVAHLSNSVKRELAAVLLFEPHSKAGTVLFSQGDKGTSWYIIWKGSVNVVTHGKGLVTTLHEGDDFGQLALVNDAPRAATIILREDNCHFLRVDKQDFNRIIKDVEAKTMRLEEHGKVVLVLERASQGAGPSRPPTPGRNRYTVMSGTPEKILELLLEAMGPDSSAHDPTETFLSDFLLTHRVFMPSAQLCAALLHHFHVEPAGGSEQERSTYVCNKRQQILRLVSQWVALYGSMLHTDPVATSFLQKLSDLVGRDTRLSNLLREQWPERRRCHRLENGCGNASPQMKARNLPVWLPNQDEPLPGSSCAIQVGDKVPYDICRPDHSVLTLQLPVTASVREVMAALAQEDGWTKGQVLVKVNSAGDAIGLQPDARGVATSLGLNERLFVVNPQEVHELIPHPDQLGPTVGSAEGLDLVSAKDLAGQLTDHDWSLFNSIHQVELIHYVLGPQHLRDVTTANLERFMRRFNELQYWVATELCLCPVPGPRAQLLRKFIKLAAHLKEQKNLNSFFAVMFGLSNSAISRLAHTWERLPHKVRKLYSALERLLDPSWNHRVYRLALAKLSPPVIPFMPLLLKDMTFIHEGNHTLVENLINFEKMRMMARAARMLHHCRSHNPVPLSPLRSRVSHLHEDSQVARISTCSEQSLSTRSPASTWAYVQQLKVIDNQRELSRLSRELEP
Method in brief: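 Nucleotide exchange uses 100 nM EPAC1, 250 nM RAP1B-BODIPY-GDP and 50 uM GDP, with compounds in a concentration-titration series. After 5 min at room temperature, fluorescence (480 nm ex/540 nm em) is read every 5 min for 30 min. Data are normalized to control ATA and DMSO.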

[16] = molecular target: Rap guanine nucleotide exchange factor 3 (Homo sapiens) (UniProt O95398); assay: Confirmatory qHTS for agonist of cAMP-regulated guanine nucleotide exchange factor 3 (EPAC1) (AID 1645881);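 also: EPAC1 catalysed release of BODIPY-GDP from Rap1B seen as fluorescence loss; 100% = effect of cAMP agonist control; nearly all actives have a fitted effect of over 75% in size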
[17] = molecular target: Rap guanine nucleotide exchange factor 4 (Homo sapiens) (UniProt Q8WZA2); assay: Confirmatory qHTS for agonist of cAMP-regulated guanine nucleotide exchange factor 4 (EPAC2) (AID 1645884);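 also: nucleotide exchange releases bodipy-GDP from Rap1 and this lowers its fluorescence; % is scaled to controls: 0 for no effect and ±100 for the full control effect; nearly all actives have a fitted effect of over 65% in size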
Sequence of Rap guanine nucleotide exchange factor 4 (Homo sapiens) (Q8WZA2 whole entry, looked up): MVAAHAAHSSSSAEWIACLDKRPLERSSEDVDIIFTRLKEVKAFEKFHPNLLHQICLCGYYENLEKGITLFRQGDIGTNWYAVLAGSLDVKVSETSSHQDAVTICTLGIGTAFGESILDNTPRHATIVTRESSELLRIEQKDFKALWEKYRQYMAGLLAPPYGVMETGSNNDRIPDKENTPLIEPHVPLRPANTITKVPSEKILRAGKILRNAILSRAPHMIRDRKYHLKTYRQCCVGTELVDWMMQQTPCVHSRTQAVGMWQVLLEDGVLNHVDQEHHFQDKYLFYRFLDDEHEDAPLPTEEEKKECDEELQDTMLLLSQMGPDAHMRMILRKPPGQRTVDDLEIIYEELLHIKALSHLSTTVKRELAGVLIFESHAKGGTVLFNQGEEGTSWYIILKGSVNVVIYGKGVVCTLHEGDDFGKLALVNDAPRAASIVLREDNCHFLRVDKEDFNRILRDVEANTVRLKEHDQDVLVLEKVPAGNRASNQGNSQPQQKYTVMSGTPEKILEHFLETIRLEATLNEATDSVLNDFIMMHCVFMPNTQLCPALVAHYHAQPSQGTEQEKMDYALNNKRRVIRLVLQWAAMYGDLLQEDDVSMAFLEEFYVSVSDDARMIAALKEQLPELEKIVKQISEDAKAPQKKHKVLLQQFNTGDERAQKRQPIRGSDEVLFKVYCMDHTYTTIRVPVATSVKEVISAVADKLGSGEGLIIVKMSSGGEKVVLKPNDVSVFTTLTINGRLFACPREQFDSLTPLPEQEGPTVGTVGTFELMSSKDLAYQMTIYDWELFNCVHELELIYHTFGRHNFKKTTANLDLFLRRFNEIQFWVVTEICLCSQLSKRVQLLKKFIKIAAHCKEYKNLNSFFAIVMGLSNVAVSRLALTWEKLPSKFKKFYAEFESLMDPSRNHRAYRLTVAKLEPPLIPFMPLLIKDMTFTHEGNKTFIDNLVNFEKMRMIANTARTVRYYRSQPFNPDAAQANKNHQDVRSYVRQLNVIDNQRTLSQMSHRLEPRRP

[18] = molecular target: Rap guanine nucleotide exchange factor 4 (Homo sapiens) (UniProt Q8WZA2); assay: Confirmatory qHTS for antagonist of cAMP-regulated guanine nucleotide exchange factor 4 (EPAC2) (AID 1645885); also: % is scaled to controls: 0 for no effect and ±100 for the full control effect; nearly all actives have a fitted effect of over 25% in size
[19] = measured here: cell count channel max response
[20] = measured here: lipid channel max response

## COc1cccc(Nc2ncc3nc(CCc4ccccc4)c(=O)n(C4CC4)c3n2)c1
[1]
  Potency: 5.01 µM (active)
[2]
  activity, negative = inhibition: -19.3% (inactive)
[3]
  Potency: > 9.22 µM (inactive)
[4]
  Potency: > 46 µM (inactive)
[5]
  Potency: inactive
[6]
  Potency: inactive
[7]
  outcome: inactive

## O=C(CCCc1ccc(-c2ccccc2F)cc1)Nc1ccc(O)cc1
[8]
  Potency: 31.6 µM (active)
[6]
  Potency: inactive
[7]
  outcome: inactive

## CN=C1N[C@H](c2ccccc2)N(c2ccccc2)S1
[1]
  Potency: 1.26 µM (active)
[3]
  Potency: > 46 µM (inactive)
[4]
  Potency: > 46 µM (inactive)
[5]
  Potency: inactive
[6]
  Potency: inactive
[9]
  Potency: inactive
[7]
  outcome: inactive

## Cc1[nH]ccc2c1[nH]c1cc(=O)ccc12
[10]
  activity change, negative = inhibition: -37.6% [at 17.2 µM] (inactive)
[2]
  activity, negative = inhibition: 4.88% [at 17.2 µM] (inactive)
[3]
  Potency: > 20.6 µM (inactive) and > 46 µM (inactive)
[4]
  Potency: > 20.6 µM (inactive) and > 46 µM (inactive)
[5]
  Potency: inactive
[11]
  Potency: inactive
[12]
  Potency: inactive
[13]
  outcome: inactive
[14]; at 25.7 µM (top of the series)
  activity change, negative = inhibition: -0.514% (inactive)
[14]; at 57.5 µM (top of the series)
  activity change, negative = inhibition: 6.27% (inactive)
[14]; [19]
  max response: 11.1% and 0.549%
[14]; [20]
  max response: 9.17% and 10.7%
[9]
  Potency: inactive

## Nc1ccc(C(=O)O)c(O)c1 (tested in a mixture with another compound)
[14]; at 57.5 µM (top of the series)
  activity change, negative = inhibition: 15.3% (inactive)
[14]; [19]
  max response: 6.65%
[14]; [20]
  max response: 22.7%

## Cn1c(=O)c(-c2ccccc2)nc2cnc(Oc3ccccc3)nc21
[1]
  Potency: 2 µM (active)
[10]
  activity change, negative = inhibition: 7.65% (inactive)
[2]
  activity, negative = inhibition: -0.677% (inactive)
[3]
  Potency: > 9.22 µM (inactive)
[4]
  Potency: > 46 µM (inactive)
[5]
  Potency: inactive
[11]
  Potency: inactive
[8]
  Potency: inactive
[7]
  outcome: inactive

## CCCCCCCNS(=O)(=O)c1cccc2c(Cl)cccc12
[1]
  Potency: 6.31 µM (active)
[3]
  Potency: > 46 µM (inactive)
[4]
  Potency: > 46 µM (inactive)
[8]
  Potency: 7.94 µM (active)
[6]
  Potency: inactive
[7]
  outcome: inactive

## NCCC[C@H](N)CC(=O)N[C@H]1CNC(=O)[C@H]([C@H]2C[C@H](O)N=C(N)N2)NC(=O)C(=CNC(N)=O)NC(=O)[C@H](CO)NC(=O)[C@H](CO)NC1=O (β3hOrn-[Dap]SS[ΔAla(3-NHCONH2)][X4]; lactam 1-C)
[7]
  outcome: inactive

## C=CCc1ccc(OC(=O)c2ccccc2)c(OC)c1
[8]
  Potency: 5.01 µM (active)
[6]
  Potency: inactive
[12]
  Potency: inactive
[13]
  outcome: inactive
[14]; at 57.5 µM (top of the series)
  activity change, negative = inhibition: 6.62% (inactive)
[14]; [19]
  max response: 5.85%
[14]; [20]
  max response: 15.6%
[15]
  Potency: inactive
[16]
  Potency: inactive
[17]
  Potency: inactive
[18]
  activity change, negative = inhibition: -4.91% [at 12.7 µM] (inactive)
